Most compounds without a hit are left out; they make up all but 14% or so of the library.
Pf growth 96h: Primary qHTS for delayed death inhibitors of the malarial parasite plastid, 96 hour incubation. Potency, µM (doses to about 28.7 µM), for the others: top-dose activity change, negative = inhibition, hits mostly inhibitors. P. falciparum luciferase reporter growth, 96 h. 320,000 tested, 6.9% active; further: potency means the concentration at half of the fitted maximal effect
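96 h incubation, 37 C, 5% CO2, of luciferase-reporter P. falciparum-infected RBCs (2% hematocrit, 0.05% parasitemia final) with test compounds; endpoint luminescence.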
Pf growth 48h: Primary qHTS for delayed death inhibitors of the malarial parasite plastid, 48 hour incubation. P. falciparum luciferase growth in erythrocytes, 48 h. Potency, µM (highest dose often 28.7 µM), for the others: top-dose activity change, negative = inhibition, usual class: inhibitors. 310,000 tested, 5.9% active. AID 504832, 2011; further: potency means the concentration at half of the fitted maximal effect
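Luciferase-expressing P. falciparum in infected erythrocytes (2% hematocrit, 0.1% parasitemia final) in RPMI 1640/0.5% Albumax were exposed to compound for 48 hours at 37 C, 5% CO2; growth read as luminescence.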
HCMV inh: qHTS Assay for inhibitors of the human cytomegalovirus (HCMV). activity change, negative = inhibition, % at 57.5 µM. HFF cells, HCMV-luciferase reporter, 72 h; hits give low values. 410,000 tested, 4.5% active; in the data active means activity change below about -60%; inconclusive means no clear call, values can overlap the other calls; inactive means above about -39%
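Steps: HFFs plated, 16 h 37C; compounds added; HCMV-luciferase added to MOI 1 PFU/cell; 72 h 37C; OneGlo reagent, 5 min room temperature; luminescence read, normalized to controls.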
HCV inh: qHTS Assay for Inhibitors of Hepatitis C Virus (HCV); Huh7.5.1 HCVcc-Cre infection, luciferase reporter, 44 h; 340,000 tested, 3.4% active; Potency, µM (highest dose often 41.8 µM), for inactives: top-dose activity change, negative = inhibition, actives largely listed as inhibitors; further: potency means the concentration at half of the fitted maximal effect
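Reporter virus HCVcc-Cre (~0.5 moi) infects cells exposed to compound; seeding density 1,000 cells/well with 4 h settling beforehand. Luminescence, 15 sec read, taken 44 h post-infection following a 15 min RT substrate incubation.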
Lassa entry inh: qHTS for Inhibitors of binding or entry into cells for Lassa Virus; Lassa virus pseudotype entry inhibition, cell reporter; Potency, µM (doses to about 37.9 µM), without a hit: at the top dose activity change, negative = inhibition, actives largely listed as inhibitors; 300,000 tested, 1.2% active; AID 540256, 2011; calls by dose curve; tested in HEK293 cells; further: potency means the concentration at half of the fitted maximal effect; nearly all actives have a fitted effect of over 50% in size
MARV entry inh: qHTS for inhibitors of binding or entry into cells for Marburg Virus; 300,000 tested, 1.8% active; Marburg virus pseudotyped entry inhibition, cell reporter; Potency, µM (top dose mostly 37.8 µM), for inactives: at the highest dose activity change, negative = inhibition, most hits filed as inhibitors; calls by dose curve; tested in HEK293 cells; further: potency means the concentration at half of the fitted maximal effect
* hit, by the source's call; ? = inconclusive; / = no result given; [ ] = remark or other dose. Unless noted, the call rests on the fitted dose curve; in most records, active means well fitted inhibition curve with a large enough effect; inconclusive means small, poorly fitted or top-dose-only effect, or another doubt; inactive means no such curve, though single readings can be large or run the other way. On the % scale 0 is the no-effect control and ±100 the full control effect.

SMILES	Pf growth 96h	Pf growth 48h	HCMV inh	HCV inh	Lassa entry inh	MARV entry inh
O=C1CCCN1CC1CCCN(Cc2nc(COc3ccccc3)no2)C1 (stereo not drawn)	14.7µM*	-3.1%	7.2	-2.5%	2.2%[46.1 µM]	1.2%[46.1 µM]
CC(=O)C1=C(O)C(=O)N(c2ccccn2)C1c1ccc(Cl)cc1 (stereo not drawn)	-17.2%	0.0%	-1.0	23.1%	19.4%[46.1 µM]	2.6%[46.1 µM]
COc1ccc2[nH]c3c(c2c1)CCNC3C (stereo not drawn)	9.28µM*	4.0%	108.7	?	21.6%[46.1 µM]	-24.5%[46.1 µM]
CCOC(=O)c1cnc2c(C)cccc2c1NCCc1ccc(OC)c(OC)c1	4.15µM*	?	-0.2	?	-9.2%[46.1 µM]	-6.3%
CC(C)(C)c1cnnn1-c1ccc(NC(=O)c2ccc(Br)o2)cc1	261.5%	10.4µM*	-21.3	1.8%	-19.1%	?
CN(C)c1ccc(CNc2ncnc3sccc23)cc1	30.7%	-8.7%	-82.0*	1.78µM*	3.55µM*	?
C#CCNC(=O)C[C@@H]1C[C@@]2(C(=O)OC)CCCCC=C2N(Cc2ccco2)C1=O	/	/	4.9	/	/	/
Cc1nnc(SCc2cccc([N+](=O)[O-])c2)[nH]c1=O	28.0%	15.5%	-81.5*	-0.8%	-4.4%[46.1 µM]	21.2%[46.1 µM]
Cc1ccc(-n2ncc3c2CCCC3NC(=O)CCN2CCCC2=O)cc1C (stereo not drawn)	?	-8.9%	-34.4	9.1%	/	/
CC(C)C(=O)Nc1ccc(COc2ccccc2CN(Cc2ccccc2)C(=O)OC(C)(C)C)cc1	/	/	-74.3*	-5.0%[8.37 µM]	/	/
C[C@@H]1CN([C@H](C)CO)C(=O)c2cc(Br)cnc2O[C@@H]1CN(C)C(=O)c1ccccc1	/	/	25.0	/	/	/
O=C1OC[C@H]2CCCN2C(=O)[C@@H](CC(=O)N(CCO)Cc2ccccc2)C/C=C\CC[C@H]1Cc1ccc(F)cc1	/	/	14.6	9.9%	/	/
Cc1cccc(NC(=O)CSc2nc(=O)n(Cc3ccncc3)c3c2CCC3)c1C	/	/	-9.7	/	-27.5%[46.1 µM]	/
COc1ccc(C)cc1NC(=O)CSc1ccc(-c2ccccn2)nn1	9.28µM*	?	-93.2*	?	?	?
CCOC1=C2[C@@H](CN(S(=O)(=O)c3ccc(C)cc3)[C@H]2c2ccccc2)[C@H]2C(=O)N(c3ccccc3)C(=O)[C@H]2C1	/	/	-5.3	/	/	/
CCOc1ccc(CCNC(=O)CSc2nnnn2-c2ccccc2)cc1OCC	/	/	-2.3	/	-25.2%[46.1 µM]	0.1%[46.1 µM]
CCCc1cc(=O)[nH]c(SCC(=O)Nc2sc(C(N)=O)c(C)c2C(=O)OCCOC)n1	?	-28.7%	-62.5*	?	/	/
COc1ccc(CC(=O)Nc2cc(Cl)ccc2N2CCCC2)cc1	-24.9%	?	-62.9*	?	-15.3%	?
C[n+]1cc(C(=O)N2CCCCC2)ccc1/C=C/c1c[nH]c2ccccc12	0.415µM*	?	36.6	3.7%	15.5%[46.1 µM]	2.1%[46.1 µM]
COCCNC(=S)N1CCC(C(=O)c2ccc(Cl)cc2)CC1	/	/	-27.3	/	/	/
Cc1ccc(NC(=O)c2ccc(N3CCOCC3)c([N+](=O)[O-])c2)cc1S(=O)(=O)N1CCOCC1	?	?	-97.9*	3.55µM*	-1.6%	?
Cc1cc2cc(CN(Cc3ccc4c(c3)OCO4)C(=O)c3ccco3)c(=O)[nH]c2cc1C	?	?	/	-69.0%	-7.7%	3.7%
COc1ccc(OC)c(NC(=O)COCc2cc(-c3ccc(F)cc3)on2)c1	/	/	-16.3	/	-2.7%[46.1 µM]	/
c1ccc(-c2nc3cc4ccccc4cc3[nH]2)nc1	-23.7%	-37.3%	-20.1	?	2.24µM*	?
CC1Nc2ncnc(N3CCN(c4ccccn4)CC3)c2N(Cc2ccccc2)C1=O (stereo not drawn)	2.62µM*	11.7µM*	16.5	32.8%	/	/
SMILES	Pf growth 96h	Pf growth 48h	HCMV inh	HCV inh	Lassa entry inh	MARV entry inh
Cc1nnc(SCc2ccc([N+](=O)[O-])cc2)[nH]c1=O	5.1%	13.5%	?	8.9%	16.4%	-4.9%[46.1 µM]
COc1ccc(CN2C(=O)C(CC(=O)NC(c3ccccc3)c3ccccc3)CC(C(=O)N(C(C)C)C(C)C)=C2C)cc1 (stereo not drawn)	/	/	-24.9	/	/	/
CC(C)c1ccc(/C=N/NC(=O)c2ccccn2)cc1	311.5%	93.9%	68.8	9.2%	?	5.01µM*
COc1cc(CNCCN2CCOCC2)ccc1OCc1ccc(Cl)cc1	?	/	-34.6	7.08µM*	-14.9%	?
COc1ccc(C(C(=O)Nc2c(C)cccc2C)N2CCN(C)CC2)cc1 (stereo not drawn)	/	/	19.9	/	/	/
O=C(N/N=C/c1ccc(-c2ccc([N+](=O)[O-])cc2)o1)C(O)c1ccccc1 (stereo not drawn)	-5.4%	-2.1%	-26.2	?	-17.4%	?
CCc1nn2c(=O)cc(COC(=O)c3cccc(NC(=O)COc4ccccc4)c3)nc2s1	/	/	79.0	/	?	/
CN(Cc1cccs1)C(=O)COc1ccc(-c2nnco2)cc1	-21.5%	-11.3%	-100.1*	6.0%	12.5%	2.1%
COC(=O)c1[nH]c2ccc(C)cc2c1NC(=O)CN1CCN(c2ccc(F)cc2)CC1	?	?	-83.3*	?	12.6µM*	?
CC(C)CN(CCCNC(=O)CN1C(=O)COc2ccc(S(=O)(=O)N3CCCCCC3)cc21)CC(C)C	?	?	-35.5	3.0%	2.9%[46.1 µM]	?
Cc1ccc(NC(=O)CSc2cn(CC(=O)N3CCCC3)c3ccccc23)cc1Cl	/	/	-37.3	/	0.7%[46.1 µM]	/
